Outcome and AC50 data for six molecules are collected here from PubChem BioAssay (EPA / NIEHS).

Details in all cases: mRNA level, 48 h; actives raise or lower the signal
Read-out in test [1]: Cytochrome P450 3A7 (Homo sapiens) (UniProt P24462)
Description: LTEA_HepaRG_CYP3A7: Life Technologies and Expression Analysis (LTEA) Assay for CYP3A7 using HepaRG (AID 2283492). In outline: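 Human HepaRG liver cells, 48 h post-plating, switched to serum-free induction medium and exposed in duplicate for 48 h. Dosing: 100 uM top, half-log dilutions, 8 points, 0.5% DMSO vehicle. Read-out: CYP3A7 mRNA, gain or loss fitted against DMSO baseline.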

Read-out in the next test: CYP3A5 (gene 1577)
Description: LTEA_HepaRG_CYP3A5: Life Technologies and Expression Analysis (LTEA) Assay for CYP3A5 using HepaRG (AID 2283493). Put shortly:
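mRNA induction or loss of CYP3A5 assessed in HepaRG after 48 h dosing, 100 uM top concentration, duplicate wells; TaqMan qRT-PCR with ACTB, GAPDH, POLR2A normalization; 0.5% DMSO as negative control.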

Read-out in test [2]: Fatty Acid-Binding Protein 1 (FABP1), FABP1 (gene 2168)
Description: LTEA_HepaRG_FABP1: Life Technologies and Expression Analysis (LTEA) Assay for Fatty Acid-Binding Protein 1 (FABP1) using HepaRG (AID 2283494). Put shortly: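 Differentiated human HepaRG cells exposed 48 h in serum-free induction medium to eight half-log concentrations up to 100 uM (0.5% DMSO), duplicate. FABP1 mRNA by qRT-PCR, normalised to ACTB, GAPDH, POLR2A; bidirectional fitting against DMSO.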

Read-out in test [3]: Cytochrome P450 4A22 (Homo sapiens) (UniProt Q5TCH4)
Description: LTEA_HepaRG_CYP4A22: Life Technologies and Expression Analysis (LTEA) Assay for Cytochrome P450 4A22 (CYP4A22) using HepaRG (AID 2283495). Put shortly:
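Readout is CYP4A22 transcript induction or loss, quantified by qRT-PCR and normalized to ACTB, GAPDH and POLR2A. Human HepaRG cells receive test chemicals for 48 h at eight half-log concentrations from 100 uM in 0.5% DMSO.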

Read-out in test [4]: Cytochrome P450 7A1 (Homo sapiens) (UniProt P22680)
Description: LTEA_HepaRG_CYP7A1: Life Technologies and Expression Analysis (LTEA) Assay for Cytochrome P450 7A1 (CYP7A1) using HepaRG (AID 2283496). In outline: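 Gene expression endpoint in human HepaRG liver cells treated for 48 h with test chemicals (up to 100 uM, 0.5% DMSO). Values come from bidirectional concentration-response fitting versus DMSO.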

Read-out in test [5]: Glutamate-cysteine ligase catalytic (GCLC), GCLC (gene 2729)
As to the kind of experiment: LTEA_HepaRG_GCLC: Life Technologies and Expression Analysis (LTEA) Assay for Glutamate-cysteine ligase catalytic (GCLC) using HepaRG (AID 2283498). Put shortly: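 Differentiated HepaRG cells exposed 48 h in serum-free induction medium, eight-point half-log series topping at 100 uM in 0.5% DMSO, duplicates. GCLC mRNA by qRT-PCR normalized to ACTB, GAPDH and POLR2A, fitted bidirectionally versus DMSO.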

Read-out in test [6]: growth arrest and DNA damage 45 (GADD45G), GADD45G (gene 10912)
Description: LTEA_HepaRG_GADD45G: Life Technologies and Expression Analysis (LTEA) Assay for growth arrest and DNA damage 45 (GADD45G) using HepaRG (AID 2283499). Put shortly:
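Gain or loss of GADD45G mRNA, quantified by TaqMan qRT-PCR against three housekeeping genes, is fitted in both directions relative to 0.5% DMSO. Human HepaRG cultures receive test chemical for 48 h at up to 100 uM.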

Read-out in test [7]: Glutamate-cysteine ligase regulatory (GCLM), GCLM (gene 2730)
Description: LTEA_HepaRG_GCLM: Life Technologies and Expression Analysis (LTEA) Assay for Glutamate-cysteine ligase regulatory (GCLM) using HepaRG (AID 2283500). Put shortly:
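Human liver HepaRG cultures receive test chemicals for 48 hours at up to 100 uM in 0.5% DMSO. GCLM expression is measured by qRT-PCR and analysed for increases or decreases against vehicle.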

Read-out in test [8]: Glutathione S-transferase M3 (GSTM3), GSTM3 (gene 2947)
As to the kind of experiment: LTEA_HepaRG_GSTM3: Life Technologies and Expression Analysis (LTEA) Assay for Glutathione S-transferase M3 (GSTM3) using HepaRG (AID 2283501). Put shortly:
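HepaRG, plated 48 h, then serum-free induction medium; test chemical 48 h, duplicate; 100 uM top, half-log x8, 0.5% DMSO. Read-out: GSTM3 mRNA (TaqMan qRT-PCR, Fluidigm array). Bidirectional fit vs DMSO.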

Read-out in test [9]: Heat shock 70 kDa protein 1 (HSPA1A), gene 3303
As to the kind of experiment: LTEA_HepaRG_HSPA1A: Life Technologies and Expression Analysis (LTEA) Assay for Heat shock 70 kDa protein 1 (HSPA1A) using HepaRG (AID 2283502). In outline:
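HSPA1A induction in human HepaRG liver cells is measured after 48 h of chemical treatment (100 uM maximum, 0.5% DMSO vehicle). Expression comes from qRT-PCR normalized to endogenous controls.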

Read-out in test [10]: Hypoxia-inducible factor 1-alpha (Homo sapiens) (UniProt Q16665)
Description: LTEA_HepaRG_HIF1A: Life Technologies and Expression Analysis (LTEA) Assay for Hypoxia-inducible factor 1 (HIF1A) Trancription factor using HepaRG (AID 2283503).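 Also: HIF1A transcript by TaqMan qRT-PCR normalized to ACTB GAPDH and POLR2A.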 Put shortly:
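HepaRG, 48 h exposure, 8-pt half-log series from 100 uM, 0.5% DMSO vehicle, duplicates. Readout: HIF1A transcript by qRT-PCR (Fluidigm array), housekeeping-normalised. Bidirectional curve fit vs DMSO baseline.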

Read-out in test [11]: 3-Hydroxy-3-Methylglutaryl-CoA Synthase 2 (HMGCS2), HMGCS2 (gene 3158)
Description: LTEA_HepaRG_HMGCS2: Life Technologies and Expression Analysis (LTEA) Assay for 3-Hydroxy-3-Methylglutaryl-CoA Synthase 2 (HMGCS2) using HepaRG (AID 2283504). In outline:
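HepaRG, plated 48 h then switched to serum-free induction media; cmpd 8-pt, max 100 uM, 1/2-log, 0.5% DMSO, n=2, 48 h. HMGCS2 mRNA by Fluidigm TaqMan qRT-PCR, ACTB/GAPDH/POLR2A norm; bidirectional fit vs DMSO.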

Read-out in another test: HGF (gene 3082)
Description: LTEA_HepaRG_HGF: Life Technologies and Expression Analysis (LTEA) Assay for Hepatocyte Growth Facto (HGF) using HepaRG (AID 2283505). Put shortly:
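Read-out is HGF transcript level by qRT-PCR, normalized to three housekeeping genes, fitted bidirectionally against 0.5% DMSO vehicle. Human HepaRG cells received test chemicals for 48 h at up to 100 uM.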

Read-out in test [12]: Insulin Like Growth Factor 1 (IGF1), IGF1 (gene 3479)
As to the kind of experiment: LTEA_HepaRG_IGF1: Life Technologies and Expression Analysis (LTEA) Assay for Insulin Like Growth Factor 1 (IGF1) using HepaRG (AID 2283506). Put shortly:
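Using human HepaRG liver cells, IGF1 transcript induction or suppression is measured 48 h after dosing across eight concentrations capped at 100 uM. Values derive from bidirectional concentration-response fitting with DMSO as baseline.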

Read-out in test [13]: Intercellular Adhesion Molecule 1 (ICAM1), ICAM1 (gene 3383)
Description: LTEA_HepaRG_ICAM1: Life Technologies and Expression Analysis (LTEA) Assay for Intercellular Adhesion Molecule 1 (ICAM1) using HepaRG (AID 2283507). In outline: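 Readout is qRT-PCR mRNA level, normalized to three housekeeping genes and fitted bidirectionally against 0.5% DMSO vehicle. Human HepaRG cultures received compound for 48 h, top concentration 100 uM with half-log dilutions.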

Read-out in test [14]: Insulin-like growth factor-binding protein 1 (IGFBP1), IGFBP1 (gene 3484)
Description: LTEA_HepaRG_IGFBP1: Life Technologies and Expression Analysis (LTEA) Assay for Insulin-like growth factor-binding protein 1 (IGFBP1) using HepaRG (AID 2283508). Put shortly:
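Thawed HepaRG cells are plated for 48 h, switched to serum-free induction medium, then dosed in duplicate for another 48 h (100 uM top, half-log steps). Lysates in RLT go to qRT-PCR, and gain or loss of signal is fitted relative to vehicle.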

Read-out in test [15]: Interleukin 6 (IL6), IL6 (gene 3569)
Description: LTEA_HepaRG_IL6: Life Technologies and Expression Analysis (LTEA) Assay for Interleukin 6 (IL6) using HepaRG (AID 2283509). In outline: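 HepaRG cells exposed in duplicate for 48 h to eight half-log concentrations, top 100 uM, in 0.5% DMSO serum-free induction medium. mRNA measured by qRT-PCR, normalized to ACTB, GAPDH and POLR2A. Bidirectional fit versus DMSO.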

Read-out in test [16]: Interleukin 6 Receptor (IL6R), IL6R (gene 3570)
As to the kind of experiment: LTEA_HepaRG_IL6R: Life Technologies and Expression Analysis (LTEA) Assay for Interleukin 6 Receptor (IL6R) using HepaRG (AID 2283510).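 As to AC50: TaqMan qRT-PCR signal normalized to ACTB GAPDH and POLR2A housekeeping genes.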 In outline:
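Concentration-response in human liver HepaRG cells: eight concentrations from 100 uM downward by half-logs, 48 h exposure, 0.5% DMSO vehicle. IL6R mRNA change measured by qRT-PCR and fitted in both directions relative to vehicle.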

Read-out in test [17]: Potassium channel subfamily K member 1 (KCNK1), KCNK1 (gene 3775)
Description: LTEA_HepaRG_KCNK1: Life Technologies and Expression Analysis (LTEA) Assay for Potassium channel subfamily K member 1 (KCNK1) using HepaRG (AID 2283511). Put shortly: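 Differentiated HepaRG cells, 48 h exposure in serum-free induction medium with 0.5% DMSO; 8 concentrations, half-log from 100 uM, duplicate. KCNK1 mRNA by qRT-PCR, normalized to ACTB, GAPDH, POLR2A; bidirectional fit vs DMSO.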

The source made the active and inactive calls. The calls were made as follows: active = hit-call score of the fitted dose curve at least 0.9, where 1 is the maximum; inactive = score below 0.9.

Cytochrome P450 3A7 (Homo sapiens), sequence (P24462 whole entry, looked up): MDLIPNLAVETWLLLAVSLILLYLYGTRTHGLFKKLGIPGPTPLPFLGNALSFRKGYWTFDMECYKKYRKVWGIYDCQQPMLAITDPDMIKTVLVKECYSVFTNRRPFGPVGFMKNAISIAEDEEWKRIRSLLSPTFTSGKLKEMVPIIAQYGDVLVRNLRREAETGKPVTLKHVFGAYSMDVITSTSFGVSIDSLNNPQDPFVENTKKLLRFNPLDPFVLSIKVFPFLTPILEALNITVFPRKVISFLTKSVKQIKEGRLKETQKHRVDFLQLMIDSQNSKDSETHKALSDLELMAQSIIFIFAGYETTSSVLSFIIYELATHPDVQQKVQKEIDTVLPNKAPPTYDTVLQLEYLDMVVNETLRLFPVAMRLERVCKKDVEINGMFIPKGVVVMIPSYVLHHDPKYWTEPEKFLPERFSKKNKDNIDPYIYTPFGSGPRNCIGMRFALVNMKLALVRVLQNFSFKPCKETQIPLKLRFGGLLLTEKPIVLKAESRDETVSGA
Hypoxia-inducible factor 1-alpha (Homo sapiens), sequence (Q16665 whole entry, looked up): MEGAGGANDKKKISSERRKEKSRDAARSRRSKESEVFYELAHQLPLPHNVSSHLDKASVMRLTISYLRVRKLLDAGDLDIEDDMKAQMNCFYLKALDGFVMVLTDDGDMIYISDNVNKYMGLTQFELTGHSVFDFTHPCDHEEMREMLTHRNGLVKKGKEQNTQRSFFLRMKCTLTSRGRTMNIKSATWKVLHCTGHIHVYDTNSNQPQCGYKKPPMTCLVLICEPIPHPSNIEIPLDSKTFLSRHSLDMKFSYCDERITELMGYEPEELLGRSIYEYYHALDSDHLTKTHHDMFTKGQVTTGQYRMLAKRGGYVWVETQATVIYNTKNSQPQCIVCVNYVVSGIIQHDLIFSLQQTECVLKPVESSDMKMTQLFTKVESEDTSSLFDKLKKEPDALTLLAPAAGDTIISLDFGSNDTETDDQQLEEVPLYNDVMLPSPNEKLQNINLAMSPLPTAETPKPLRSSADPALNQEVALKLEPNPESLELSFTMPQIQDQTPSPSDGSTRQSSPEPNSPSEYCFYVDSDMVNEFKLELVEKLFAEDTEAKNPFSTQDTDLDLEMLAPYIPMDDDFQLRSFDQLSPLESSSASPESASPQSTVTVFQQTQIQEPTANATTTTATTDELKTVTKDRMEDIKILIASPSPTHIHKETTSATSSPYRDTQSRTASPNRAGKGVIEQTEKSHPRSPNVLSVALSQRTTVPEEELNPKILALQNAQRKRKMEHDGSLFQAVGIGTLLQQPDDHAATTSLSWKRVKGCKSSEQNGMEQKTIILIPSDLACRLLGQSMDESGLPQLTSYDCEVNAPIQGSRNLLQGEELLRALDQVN

The term AC50 denotes the concentration at which the activity in the assay is half-maximal. As to `CC(C)(C)C(O)/C(=C\c1ccc(Cl)cc1Cl)n1cncn1` (centres undefined), the molecule was called inactive (in test [1]; with CYP3A5 (gene 1577); in test [7]; in test [8]; in the test with HGF (gene 3082)). In addition, the AC50 is 30.5 µM (active) in [2]; 21.1 µM (active) in [3]; 32.6 µM (active) in test [4]; 81.5 µM (active) in [5]; 29.5 µM (active) in [6]; 93.3 µM (active) in [9]. Also, the AC50 in test [10] was 82.3 µM (active); in test [11], 30.7 µM (active); in [12], 91.2 µM (active); in [13], 50 µM (active); in test [14] it was 56.9 µM (active); in test [15], 94.6 µM (active). Besides, the values for the AC50 in test [16] and in test [17] were 50 µM (active) and 71.6 µM (active), respectively.
As to `CN1CSC(=S)N(C)C1`, the result (in test [1]; with CYP3A5 (gene 1577); in test [2]; in test [3]; in test [4]; in [5]) was inactive. In addition, the molecule was called inactive in test [6], in test [7], in [8], in test [9], in [10] and in test [11]. Moreover, the outcome (with HGF (gene 3082); in test [12]; in [13]; in test [14]; in [15]; in [16]) was inactive. Also, in test [17], the result was inactive.
On to `N#CN`, for which the molecule was classed as inactive (in test [1]; with CYP3A5 (gene 1577); in test [2]; in test [3]; in [4]; in [5]). For the same molecule, the call in test [6], in [7], in test [8], in test [9], in [10] and in [11] was inactive. In addition, the result (in the test with HGF (gene 3082); in test [12]; in test [13]; in test [14]; in test [15]; in [16]) was inactive. Moreover, in test [17], the call was inactive.
Consider `Cc1[nH]c(=O)n(C(C)(C)C)c(=O)c1Cl`, for which the outcome (in [1]; in the test with CYP3A5 (gene 1577); in test [2]; in test [3]; in test [5]; in test [6]) was inactive. In addition, the molecule was called inactive (in test [7]; in [8]; in test [9]; in test [10]; in [11]; in the test with HGF (gene 3082)). Further, the result in [12], in test [13], in test [15], in test [16] and in [17] was inactive. Also, the AC50 in test [4] is 18.8 µM (active); in test [14], 50 µM (active).
Turning to `CNC(=O)/C=C(\C)OP(=O)(OC)OC`, the result (in [1]; with CYP3A5 (gene 1577); in test [2]; in [3]; in test [4]; in [5]) was inactive. The outcome in [6], in test [7], in [8], in test [9], in test [10] and in test [11] was inactive. For the same molecule, the molecule was called inactive (with HGF (gene 3082); in test [12]; in [13]; in [14]; in test [15]; in test [16]). Also, the result in [17] was inactive.
Take `CCCN(CCOc1c(Cl)cc(Cl)cc1Cl)C(=O)n1ccnc1`: the AC50 in test [1] was 32.4 µM (active); in test [2] it was 32.9 µM (active); in test [3] it was 27.7 µM (active); in test [4], 33.2 µM (active); in test [5] it was 12.4 µM (active); in [6], 13 µM (active). In addition, the AC50 in test [7] is 13.4 µM (active); in [8], 78 µM (active); in [11] it was 29.7 µM (active); in test [12] it was 24.4 µM (active); in [13], 50 µM (active); in test [14] it was 24.4 µM (active). The half-maximal activity concentration (AC50) was 36.5 µM (active) in test [15], 87.1 µM (active) in test [16] and 62 µM (active) in [17]. Further, the result (with CYP3A5 (gene 1577); in test [9]; in [10]; in the test with HGF (gene 3082)) was inactive.
